Laboratory results: the supplement of paper PMC6555819

Experiments:
Test in all cases: PBM binding z-score (relative to random genomic background probes); higher = stronger binding; sequences stand for … in GC…GCGATTGACAGCGTAGAATGAAGG
[1] = test system: FXR:RXRa (NR concentration 270 nM, RXRa partner concentration 90 nM)
Procedure, shortened: (§1)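 The probes on custom Agilent 4×180K protein-binding microarrays were double-stranded, with 34-nt variable regions bearing direct-repeat seeds, single-nucleotide variants, half-site ablations and random human genomic background sequences. Incubation lasted 1 h with ligand-free nuclear receptor dimers in PBS pH 7.4, 2% milk, 0.02% Triton X-100, 1 mM DTT, 0.2 mg/mL BSA and 0.4 mg/ml salmon testes DNA. Antibodies against each partner (one per run) detected bound dimers, and fluorescence scans were regression-normalized. Binding z-scores take the random background probes as reference.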

[2] = test system: LXRa:RXRa (NR concentration 270 nM, RXRa partner concentration 90 nM)
Procedure, shortened: as §1

[3] = test system: LXRa homodimer (NR concentration 270 nM)
Procedure, shortened: as §1

[4] = test system: LXRb:RXRa (NR concentration 270 nM, RXRa partner concentration 90 nM)
Procedure, shortened: as §1

[5] = test system: LXRb homodimer (NR concentration 270 nM)
Procedure, shortened: as §1

[6] = test system: PPARa:RXRa (NR concentration 270 nM, RXRa partner concentration 90 nM)
Procedure, shortened: as §1

[7] = test system: PPARg:RXRa (NR concentration 180 nM, RXRa partner concentration 90 nM)
Procedure, shortened: as §1

[8] = test system: PPARg:RXRa 270nM:90nM, anti-RXR (NR concentration 270 nM, RXRa partner concentration 90 nM)
Procedure, shortened: as §1

[9] = test system: PPARg:RXRa 30nM:10nM, anti-RXR (NR concentration 30 nM, RXRa partner concentration 10 nM)
Procedure, shortened: as §1

[10] = test system: PPARg:RXRa 90nM:30nM, anti-RXR (NR concentration 90 nM, RXRa partner concentration 30 nM)
Procedure, shortened: as §1

[11] = test system: PPARg:RXRa DBDmut IVT, anti-RXR (DBD mutation: RXRa K156A/R161A, NR concentration 270 nM, RXRa partner concentration 90 nM)
Procedure, shortened: as §1

[12] = test system: PPARg:RXRa IVT, anti-PPARg (NR concentration 270 nM, RXRa partner concentration 90 nM)
Procedure, shortened: as §1

[13] = test system: PPARg DBDmut:RXRa IVT, anti-PPARg (DBD mutation: PPARg1 K132A/R137A, NR concentration 270 nM, RXRa partner concentration 90 nM)
Procedure, shortened: as §1

[14] = test system: PPARg DBDmut IVT, anti-PPARg (DBD mutation: PPARg1 K132A/R137A, NR concentration 270 nM)
Procedure, shortened: as §1

[15] = test system: PPARg homodimer (NR concentration 180 nM)
Procedure, shortened: as §1

[16] = test system: PXR:RXRa (NR concentration 270 nM, RXRa partner concentration 90 nM)
Procedure, shortened: as §1

[17] = test system: PXR homodimer (NR concentration 270 nM)
Procedure, shortened: as §1

[18] = test system: RARa:RXR (NR concentration 270 nM, RXRa partner concentration 90 nM)
Procedure, shortened: as §1

[19] = test system: RARa homodimer (NR concentration 270 nM)
Procedure, shortened: as §1

[20] = test system: RARb:RXRa (NR concentration 270 nM, RXRa partner concentration 90 nM)
Procedure, shortened: as §1

Row | Sequence | PBM binding z-score [1] | PBM binding z-score [2] | PBM binding z-score [3] | PBM binding z-score [4] | PBM binding z-score [5] | PBM binding z-score [6] | PBM binding z-score [7] | PBM binding z-score [8] | PBM binding z-score [9] | PBM binding z-score [10] | PBM binding z-score [11] | PBM binding z-score [12] | PBM binding z-score [13] | PBM binding z-score [14] | PBM binding z-score [15] | PBM binding z-score [16] | PBM binding z-score [17] | PBM binding z-score [18] | PBM binding z-score [19] | PBM binding z-score [20]
1 | GCTTGTAGATCAAGGTTAAGAATGACTAAGCTAA | 0.096 | 0.324 | -0.618 | 0.368 | -0.604 | 1.37 | 1.3 | 1.95 | 0.416 | 1.72 | 1.74 | 0.924 | 0.367 | 0.28 | -0.624 | 0.546 | -0.428 | 0.94 | -0.617 | 0.932
2 | ACAGACAGGTGATGAAGGTAACGCAGGCTATCAT | -0.062 | -0.206 | -0.481 | -0.283 | -0.516 | -0.00302 | 0.871 | 0.114 | -0.0221 | 0.00481 | -0.0406 | 0.365 | -0.0492 | 0.0429 | -0.243 | -0.376 | 0.103 | -0.27 | -0.271 | 0.179
3 | TCATGTAGATCAAAGGTTAAGAAAGCCGAAGCCT | 1.74 | 2.28 | 0.326 | 2.06 | -0.197 | 4.5 | 8.22 | 8.1 | 7.58 | 8.85 | 2.23 | 3.59 | 0.546 | 0.593 | 1.17 | 2.12 | 0.246 | 3.29 | 0.881 | 1.91
4 | CAAACTAGGTCGAGGTCAAAGTCGGTTTGTGCCA | 5.44 | 5.1 | 3.63 | 4.38 | 1.07 | 5.46 | 7.22 | 6.53 | 3.54 | 5.58 | 6.55 | 6.77 | 0.51 | 0.375 | 1.85 | 5.34 | 2.29 | 4.71 | 0.547 | 4.28
5 | ACTATTAGTTGACTTAGGGCGACCGATACGACGC | 0.233 | -0.0475 | -0.0351 | -0.0198 | 0.794 | -0.104 | 0.88 | 0.00253 | 0.295 | 0.183 | 0.407 | 0.174 | 1.73 | 1.51 | 0.828 | -0.0513 | 0.0652 | 0.194 | 0.515 | 0.512
6 | TCTTGTAGATCAGCAGGTCAAGAAAGCTGGCCAA | 1.17 | 1.55 | 0.209 | 1.59 | -0.222 | 2.5 | 0.457 | 2.37 | 2.48 | 2.59 | 1.57 | 1.61 | -0.677 | -0.699 | 0.129 | 1.6 | -0.4 | 2.18 | -0.58 | 2.01
7 | AGAACGAGGGCACGCTGAGTAGATAGCAGAGTAG | 0.37 | 0.529 | -0.626 | 0.201 | -0.892 | 2.15 | 2.28 | 1.87 | 0.547 | 1.18 | 4.04 | 3.83 | 1.29 | 0.195 | 0.114 | 0.201 | -0.149 | 0.712 | -0.354 | 2.4
8 | TGATATAGGTAAATGCTAGGTGAAAGTCCGATCT | 0.297 | 0.127 | 0.0779 | -0.0435 | -0.105 | 1.62 | 1.45 | 1.84 | 1.05 | 1.44 | 4.45 | 3.66 | 0.978 | 0.956 | 0.829 | -0.09 | 0.293 | 0.178 | 1.15 | 0.212
9 | GCAACGAGGGCATTCGAGTTGATAGCATGGCGAT | 0.802 | 1.56 | -0.374 | 0.0313 | -0.641 | 1.15 | 0.475 | 0.0611 | -0.488 | -0.307 | 1.69 | 1.13 | -0.431 | -0.39 | -0.299 | 3.66 | 1.02 | 0.56 | -0.554 | 1.69
10 | CGTCCAAGGTCAGCAGGTCAATGAAAGCGACGTG | 6.32 | 4.32 | 0.919 | 3.56 | -0.0922 | 5.37 | 5.19 | 5.03 | 1.33 | 3.38 | 3.22 | 3.95 | -0.262 | -0.753 | 2.98 | 4.21 | 0.593 | 5.49 | 0.0185 | 5.24
11 | AATACAGGGTCACTAGGCAAGAGTAGGTACGAAT | 6.39 | 4.96 | 0.866 | 3.82 | 1.1 | 5.59 | 7.09 | 5.74 | 3.03 | 4.6 | 3.19 | 4.81 | 1.06 | 0.858 | 2.63 | 3.06 | 0.322 | 4.1 | 1.16 | 4.13
12 | TCGAGTAGGTTACTCGGGGCATTCAGCCAACATA | 0.333 | 0.921 | -0.382 | 0.814 | -0.722 | 1.13 | 0.392 | 1.33 | 1.41 | 0.94 | 3.23 | 2.79 | -0.543 | -0.378 | -0.112 | 0.641 | -0.427 | 0.651 | -1.03 | 0.57
13 | ATCTCTAGGTTACCAAGTTCAGTGAATGCCGAAC | 0.872 | 1.95 | 1.86 | 1.47 | 1.16 | 2.15 | 1.82 | 1.97 | 0.559 | 0.955 | 4.8 | 4.07 | 1.25 | 1.33 | 1.15 | 3.34 | 4.37 | 1.46 | 1.16 | 2.31
14 | GCTCGGAGGACAAGGTCAGCGCTTTGTCCGTAGA | 2.42 | 2.15 | -0.539 | 1.88 | -0.677 | 2.94 | 0.785 | 2.1 | -0.477 | 0.958 | 0.29 | 1.07 | -1.37 | -1.53 | 1.12 | 2.18 | -0.34 | 2.68 | -0.859 | 3.88
15 | AGTCAAAGTTCCTCTAGGTAACGTAAGATATGCT | -0.245 | -0.144 | -0.104 | -0.00782 | -0.432 | 0.0097 | 0.612 | 0.996 | 0.256 | 0.424 | -0.227 | 1.14 | -0.00849 | 0.378 | -0.0696 | 0.0815 | -0.225 | 0.241 | 0.00507 | 0.881
16 | CAAACTAGGTCACGAAAGGTAAAAGTCGAATGAC | 5.18 | 4.51 | 0.678 | 3 | 0.18 | 5.71 | 9.74 | 7.96 | 6.05 | 7.49 | 8.36 | 9.37 | 5.06 | 2.46 | 2.6 | 3.12 | 0.438 | 3.69 | 1.43 | 4.33
17 | ACTTACGGGTCAACGAGGTTATAGCTCGCGTATA | 7.28 | 5.05 | 0.77 | 4.4 | 0.524 | 5.72 | 5.51 | 5.57 | 2.36 | 4.17 | 3.43 | 4.16 | 1.04 | 0.353 | 3.06 | 5.45 | 2.82 | 5.16 | 0.0894 | 4.36
18 | TCAGACAGGTCAAGGTAACTCAGGTACGCAGTCG | 4.86 | 4.63 | 0.984 | 3.22 | 0.435 | 4.62 | 3.57 | 4.27 | 3.93 | 4.13 | 2.85 | 2.73 | 0.0851 | 0.283 | 1.88 | 2.46 | 0.321 | 3.37 | 0.676 | 4.31
19 | CCTTACGGGTCACTGACAGGTTCTAGCATTTGGA | 4.75 | 3.1 | 0.00693 | 2.9 | 0.128 | 4.77 | 3.89 | 4.02 | 1.11 | 2.83 | 3.31 | 3.38 | 0.541 | -0.487 | 1.98 | 2.71 | -0.239 | 3.46 | 0.459 | 3.63
